Drawing on ChEMBL document CHEMBL2218924, “A broad activity screen in support of a chemogenomic map for kinase signalling research and drug discovery” (Biochem J, 2013), this text covers residual activity for six compounds.

The target of assay [1] is Serine/threonine-protein kinase PAK 4 (Homo sapiens) (UniProt O96013). To be noted: at 1 µM.
For assay [2] the target is unchanged. Conditions: at 10 µM.
The target in assay [3] is Serine/threonine-protein kinase PAK 5 (Homo sapiens) (UniProt Q9P286). Conditions: at 1 µM.
For assay [4] the target is unchanged. Conditions: at 10 µM.
Assay [5] has as its target Serine/threonine-protein kinase PAK 6 (Homo sapiens) (UniProt Q9NQU5). To be noted: at 1 µM.
Assay [6] shares this target. Conditions: at 10 µM.
Assay [7] has as its target PAS domain-containing serine/threonine-protein kinase (Homo sapiens) (UniProt Q96RG2). Conditions: at 10 µM.
The target in assay [8] is Activated CDC42 kinase 1 (Homo sapiens) (UniProt Q07912). To be noted: at 1 µM.
Assay [9] has the same target. To be noted: at 10 µM.
The target in assay [10] is ALK tyrosine kinase receptor (Homo sapiens) (UniProt Q9UM73). To be noted: at 1 µM.
For assay [11] the target is unchanged. To be noted: at 10 µM.
Assay [12] has as its target T1, Activin receptor type-1B (Homo sapiens) (UniProt P36896).
T1 sequence (whole entry): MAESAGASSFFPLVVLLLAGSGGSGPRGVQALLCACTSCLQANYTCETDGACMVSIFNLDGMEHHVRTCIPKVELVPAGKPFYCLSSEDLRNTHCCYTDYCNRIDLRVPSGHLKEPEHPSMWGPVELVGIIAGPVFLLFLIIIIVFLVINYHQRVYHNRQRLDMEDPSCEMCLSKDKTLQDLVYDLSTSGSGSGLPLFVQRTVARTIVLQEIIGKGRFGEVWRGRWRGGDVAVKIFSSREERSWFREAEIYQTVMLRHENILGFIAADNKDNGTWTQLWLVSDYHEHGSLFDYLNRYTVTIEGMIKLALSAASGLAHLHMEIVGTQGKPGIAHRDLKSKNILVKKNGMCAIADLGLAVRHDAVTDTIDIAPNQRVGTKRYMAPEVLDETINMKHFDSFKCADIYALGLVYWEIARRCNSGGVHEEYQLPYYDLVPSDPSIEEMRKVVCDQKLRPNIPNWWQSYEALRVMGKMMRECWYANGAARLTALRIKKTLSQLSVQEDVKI
Conditions: at 1 µM.

Assay [13] addresses T1, Activin receptor type-1B (Homo sapiens). Conditions: at 10 µM.
In assay [14] the target is T2, AMP-activated protein kinase (AMPK) alpha-1/beta-1/gamma-1 (Homo sapiens) (UniProt P54619+Q9Y478+Q13131). Conditions: at 1 µM.
The target in assay [15] is T2, AMP-activated protein kinase (AMPK) alpha-1/beta-1/gamma-1 (Homo sapiens). Conditions: at 10 µM.
Assay [16] addresses T3, AMP-activated protein kinase, AMPK (Homo sapiens) (UniProt P54646+O43741+P54619+Q9UGJ0+Q9Y478+Q13131+Q9UGI9). To be noted: at 1 µM.
Assay [17] has as its target T3, AMP-activated protein kinase, AMPK (Homo sapiens). To be noted: at 10 µM.
Assay [18] concerns the target T4, NUAK family SNF1-like kinase 1 (Homo sapiens) (UniProt O60285).
T4 sequence (whole entry): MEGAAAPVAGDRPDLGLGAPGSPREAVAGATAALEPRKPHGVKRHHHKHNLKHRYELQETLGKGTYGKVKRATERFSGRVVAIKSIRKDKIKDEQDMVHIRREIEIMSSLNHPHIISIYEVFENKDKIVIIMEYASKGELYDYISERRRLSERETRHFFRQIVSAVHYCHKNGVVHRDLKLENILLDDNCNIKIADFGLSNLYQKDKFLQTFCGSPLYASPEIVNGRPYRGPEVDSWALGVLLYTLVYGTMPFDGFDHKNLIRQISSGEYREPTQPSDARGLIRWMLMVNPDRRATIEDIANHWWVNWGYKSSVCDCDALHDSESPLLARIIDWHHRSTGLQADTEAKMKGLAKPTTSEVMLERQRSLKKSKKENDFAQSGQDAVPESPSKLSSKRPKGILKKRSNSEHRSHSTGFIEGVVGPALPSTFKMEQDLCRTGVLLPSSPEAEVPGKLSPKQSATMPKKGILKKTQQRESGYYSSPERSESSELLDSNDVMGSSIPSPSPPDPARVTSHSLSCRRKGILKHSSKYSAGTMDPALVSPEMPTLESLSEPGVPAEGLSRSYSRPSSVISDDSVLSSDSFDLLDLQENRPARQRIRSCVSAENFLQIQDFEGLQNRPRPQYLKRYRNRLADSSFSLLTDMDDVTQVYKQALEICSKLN
Conditions: at 1 µM.

Assay [19] has as its target T4, NUAK family SNF1-like kinase 1 (Homo sapiens). To be noted: at 10 µM.
In assay [20] the target is T5, Mitogen-activated protein kinase kinase kinase 5 (Homo sapiens) (UniProt Q99683).
T5 sequence (whole entry): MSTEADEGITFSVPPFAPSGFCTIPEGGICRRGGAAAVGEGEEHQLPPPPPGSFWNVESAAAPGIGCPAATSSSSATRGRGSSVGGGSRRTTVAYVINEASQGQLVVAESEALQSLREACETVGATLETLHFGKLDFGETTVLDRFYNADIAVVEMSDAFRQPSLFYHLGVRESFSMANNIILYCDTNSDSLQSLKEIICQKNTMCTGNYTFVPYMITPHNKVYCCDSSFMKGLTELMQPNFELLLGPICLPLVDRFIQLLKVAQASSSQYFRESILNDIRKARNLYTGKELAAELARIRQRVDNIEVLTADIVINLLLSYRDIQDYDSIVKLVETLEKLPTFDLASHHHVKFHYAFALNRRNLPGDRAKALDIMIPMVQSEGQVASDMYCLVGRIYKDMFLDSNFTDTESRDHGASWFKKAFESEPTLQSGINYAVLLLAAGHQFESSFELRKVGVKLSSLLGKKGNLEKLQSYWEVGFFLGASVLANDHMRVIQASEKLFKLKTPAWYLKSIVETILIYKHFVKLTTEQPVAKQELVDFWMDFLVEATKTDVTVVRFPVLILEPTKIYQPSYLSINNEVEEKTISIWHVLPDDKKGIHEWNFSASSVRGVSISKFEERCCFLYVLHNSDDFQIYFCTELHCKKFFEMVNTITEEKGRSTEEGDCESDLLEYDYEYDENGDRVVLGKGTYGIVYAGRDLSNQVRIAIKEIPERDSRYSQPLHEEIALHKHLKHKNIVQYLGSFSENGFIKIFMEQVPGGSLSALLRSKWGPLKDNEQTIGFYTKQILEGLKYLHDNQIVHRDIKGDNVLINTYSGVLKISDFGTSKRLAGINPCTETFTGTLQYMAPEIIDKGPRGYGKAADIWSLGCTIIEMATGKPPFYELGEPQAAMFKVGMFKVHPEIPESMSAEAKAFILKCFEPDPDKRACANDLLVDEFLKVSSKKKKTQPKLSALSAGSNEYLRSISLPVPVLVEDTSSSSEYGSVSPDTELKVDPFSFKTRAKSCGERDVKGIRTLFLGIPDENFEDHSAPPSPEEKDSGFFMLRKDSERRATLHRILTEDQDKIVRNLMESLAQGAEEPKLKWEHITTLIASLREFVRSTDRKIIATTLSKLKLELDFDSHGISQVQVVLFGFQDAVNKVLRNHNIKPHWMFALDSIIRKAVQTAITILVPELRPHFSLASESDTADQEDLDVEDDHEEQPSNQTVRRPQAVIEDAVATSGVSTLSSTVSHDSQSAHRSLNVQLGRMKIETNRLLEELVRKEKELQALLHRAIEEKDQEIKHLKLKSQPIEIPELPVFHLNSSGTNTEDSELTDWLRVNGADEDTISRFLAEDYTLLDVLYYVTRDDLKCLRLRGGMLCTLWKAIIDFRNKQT
To be noted: at 1 µM.

Chain of PAS domain-containing serine/threonine-protein kinase (Homo sapiens) (Q96RG2 whole entry, the tested form may be a part): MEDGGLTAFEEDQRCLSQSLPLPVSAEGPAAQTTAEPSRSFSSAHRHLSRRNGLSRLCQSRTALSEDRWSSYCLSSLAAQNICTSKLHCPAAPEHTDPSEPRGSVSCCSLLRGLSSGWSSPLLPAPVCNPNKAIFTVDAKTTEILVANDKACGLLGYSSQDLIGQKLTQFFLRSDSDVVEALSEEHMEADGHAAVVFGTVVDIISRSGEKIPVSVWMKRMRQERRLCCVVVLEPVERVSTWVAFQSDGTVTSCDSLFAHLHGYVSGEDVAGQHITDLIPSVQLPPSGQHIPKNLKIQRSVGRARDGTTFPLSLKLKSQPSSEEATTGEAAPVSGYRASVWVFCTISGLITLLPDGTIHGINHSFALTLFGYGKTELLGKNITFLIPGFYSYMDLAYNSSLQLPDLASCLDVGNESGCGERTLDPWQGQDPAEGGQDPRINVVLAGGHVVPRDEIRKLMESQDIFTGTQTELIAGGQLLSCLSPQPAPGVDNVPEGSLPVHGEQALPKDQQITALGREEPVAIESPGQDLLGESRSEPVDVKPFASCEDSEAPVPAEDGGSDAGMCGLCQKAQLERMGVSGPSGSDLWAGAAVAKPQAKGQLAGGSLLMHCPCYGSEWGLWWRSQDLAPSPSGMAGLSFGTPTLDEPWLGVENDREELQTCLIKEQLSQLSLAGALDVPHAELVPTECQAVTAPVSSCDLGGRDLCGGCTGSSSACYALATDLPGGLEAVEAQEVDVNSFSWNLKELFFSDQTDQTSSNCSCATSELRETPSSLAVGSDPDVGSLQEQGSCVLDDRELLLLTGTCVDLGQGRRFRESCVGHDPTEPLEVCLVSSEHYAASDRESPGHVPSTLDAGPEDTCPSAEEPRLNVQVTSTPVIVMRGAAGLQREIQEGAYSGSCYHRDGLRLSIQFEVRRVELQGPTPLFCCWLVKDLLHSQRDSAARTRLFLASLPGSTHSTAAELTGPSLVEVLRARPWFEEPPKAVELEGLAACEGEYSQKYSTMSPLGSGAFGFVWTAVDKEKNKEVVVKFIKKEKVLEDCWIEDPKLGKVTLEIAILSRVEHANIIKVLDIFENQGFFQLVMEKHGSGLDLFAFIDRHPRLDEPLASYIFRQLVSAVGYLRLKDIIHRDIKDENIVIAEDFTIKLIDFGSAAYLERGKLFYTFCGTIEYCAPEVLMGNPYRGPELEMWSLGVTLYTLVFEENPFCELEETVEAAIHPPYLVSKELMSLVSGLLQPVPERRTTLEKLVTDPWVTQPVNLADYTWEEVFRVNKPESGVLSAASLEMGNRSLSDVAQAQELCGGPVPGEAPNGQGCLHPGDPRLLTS
Chain of Serine/threonine-protein kinase PAK 6 (Homo sapiens) (Q9NQU5 whole entry, looked up): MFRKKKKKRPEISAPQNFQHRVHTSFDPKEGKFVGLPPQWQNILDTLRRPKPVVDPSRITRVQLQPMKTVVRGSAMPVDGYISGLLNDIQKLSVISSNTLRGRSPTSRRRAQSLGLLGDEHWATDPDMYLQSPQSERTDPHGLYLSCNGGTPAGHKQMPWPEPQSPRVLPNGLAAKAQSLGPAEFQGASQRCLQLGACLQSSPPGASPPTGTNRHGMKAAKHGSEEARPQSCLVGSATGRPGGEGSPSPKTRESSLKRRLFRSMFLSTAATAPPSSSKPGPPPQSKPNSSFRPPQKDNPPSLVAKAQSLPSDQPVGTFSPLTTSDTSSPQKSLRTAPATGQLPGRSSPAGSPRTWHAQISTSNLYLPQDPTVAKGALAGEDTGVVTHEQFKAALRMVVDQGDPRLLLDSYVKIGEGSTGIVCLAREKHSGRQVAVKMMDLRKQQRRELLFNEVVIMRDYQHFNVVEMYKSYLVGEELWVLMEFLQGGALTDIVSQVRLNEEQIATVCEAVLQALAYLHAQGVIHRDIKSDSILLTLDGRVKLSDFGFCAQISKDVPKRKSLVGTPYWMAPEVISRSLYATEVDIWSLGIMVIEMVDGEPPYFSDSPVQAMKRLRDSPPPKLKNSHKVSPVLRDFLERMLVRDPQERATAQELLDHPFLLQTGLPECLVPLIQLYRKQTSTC
Chain of Serine/threonine-protein kinase PAK 4 (Homo sapiens) (O96013 whole entry, looked up): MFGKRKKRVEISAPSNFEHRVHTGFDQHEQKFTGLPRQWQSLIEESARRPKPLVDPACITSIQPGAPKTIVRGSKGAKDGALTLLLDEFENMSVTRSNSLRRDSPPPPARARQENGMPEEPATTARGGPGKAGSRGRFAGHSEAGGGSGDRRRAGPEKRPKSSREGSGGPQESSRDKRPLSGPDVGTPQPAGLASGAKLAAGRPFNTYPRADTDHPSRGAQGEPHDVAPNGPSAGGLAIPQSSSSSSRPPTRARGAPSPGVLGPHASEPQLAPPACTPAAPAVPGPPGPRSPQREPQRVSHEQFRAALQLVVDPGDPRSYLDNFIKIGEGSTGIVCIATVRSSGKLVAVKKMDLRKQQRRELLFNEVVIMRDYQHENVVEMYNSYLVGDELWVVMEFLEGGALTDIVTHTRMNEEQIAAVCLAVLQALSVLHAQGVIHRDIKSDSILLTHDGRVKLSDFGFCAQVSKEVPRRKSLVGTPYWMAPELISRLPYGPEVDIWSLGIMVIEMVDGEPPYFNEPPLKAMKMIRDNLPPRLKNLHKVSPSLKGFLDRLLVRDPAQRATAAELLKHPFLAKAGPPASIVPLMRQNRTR
T2 sequence (P54619 whole entry): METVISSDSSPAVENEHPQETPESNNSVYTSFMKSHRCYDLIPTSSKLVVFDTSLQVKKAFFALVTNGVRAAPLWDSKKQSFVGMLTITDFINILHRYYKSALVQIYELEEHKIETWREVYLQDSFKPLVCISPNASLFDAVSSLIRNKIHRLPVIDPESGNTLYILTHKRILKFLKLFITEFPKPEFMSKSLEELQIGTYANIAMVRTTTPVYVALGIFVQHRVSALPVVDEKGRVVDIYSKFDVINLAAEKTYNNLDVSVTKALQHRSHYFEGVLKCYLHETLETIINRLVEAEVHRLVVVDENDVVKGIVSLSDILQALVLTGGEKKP
T2 sequence (Q13131 whole entry partner): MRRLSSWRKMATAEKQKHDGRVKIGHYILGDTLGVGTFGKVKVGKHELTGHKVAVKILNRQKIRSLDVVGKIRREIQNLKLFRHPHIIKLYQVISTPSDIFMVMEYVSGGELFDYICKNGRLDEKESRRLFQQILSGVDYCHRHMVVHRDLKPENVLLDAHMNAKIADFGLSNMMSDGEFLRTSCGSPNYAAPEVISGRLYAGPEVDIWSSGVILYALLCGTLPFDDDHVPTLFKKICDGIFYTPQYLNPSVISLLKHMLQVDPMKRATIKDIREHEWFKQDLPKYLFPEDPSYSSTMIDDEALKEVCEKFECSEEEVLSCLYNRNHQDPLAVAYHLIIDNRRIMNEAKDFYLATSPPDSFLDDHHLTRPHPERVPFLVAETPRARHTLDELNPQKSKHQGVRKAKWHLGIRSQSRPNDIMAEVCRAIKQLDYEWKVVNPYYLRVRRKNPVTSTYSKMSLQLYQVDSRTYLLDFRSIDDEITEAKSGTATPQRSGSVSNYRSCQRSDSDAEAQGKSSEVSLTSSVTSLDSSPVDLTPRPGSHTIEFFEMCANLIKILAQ
T2 sequence (Q9Y478 2-270 partner limits assumed): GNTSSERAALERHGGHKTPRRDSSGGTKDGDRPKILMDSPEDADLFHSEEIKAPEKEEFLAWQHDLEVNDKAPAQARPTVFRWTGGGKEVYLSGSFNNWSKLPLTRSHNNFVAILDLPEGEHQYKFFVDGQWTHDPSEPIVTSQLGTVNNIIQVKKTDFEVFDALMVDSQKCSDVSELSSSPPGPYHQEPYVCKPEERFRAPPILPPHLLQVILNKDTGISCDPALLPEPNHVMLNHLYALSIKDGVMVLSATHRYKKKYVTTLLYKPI
Chain of Serine/threonine-protein kinase PAK 5 (Homo sapiens) (Q9P286 whole entry, looked up): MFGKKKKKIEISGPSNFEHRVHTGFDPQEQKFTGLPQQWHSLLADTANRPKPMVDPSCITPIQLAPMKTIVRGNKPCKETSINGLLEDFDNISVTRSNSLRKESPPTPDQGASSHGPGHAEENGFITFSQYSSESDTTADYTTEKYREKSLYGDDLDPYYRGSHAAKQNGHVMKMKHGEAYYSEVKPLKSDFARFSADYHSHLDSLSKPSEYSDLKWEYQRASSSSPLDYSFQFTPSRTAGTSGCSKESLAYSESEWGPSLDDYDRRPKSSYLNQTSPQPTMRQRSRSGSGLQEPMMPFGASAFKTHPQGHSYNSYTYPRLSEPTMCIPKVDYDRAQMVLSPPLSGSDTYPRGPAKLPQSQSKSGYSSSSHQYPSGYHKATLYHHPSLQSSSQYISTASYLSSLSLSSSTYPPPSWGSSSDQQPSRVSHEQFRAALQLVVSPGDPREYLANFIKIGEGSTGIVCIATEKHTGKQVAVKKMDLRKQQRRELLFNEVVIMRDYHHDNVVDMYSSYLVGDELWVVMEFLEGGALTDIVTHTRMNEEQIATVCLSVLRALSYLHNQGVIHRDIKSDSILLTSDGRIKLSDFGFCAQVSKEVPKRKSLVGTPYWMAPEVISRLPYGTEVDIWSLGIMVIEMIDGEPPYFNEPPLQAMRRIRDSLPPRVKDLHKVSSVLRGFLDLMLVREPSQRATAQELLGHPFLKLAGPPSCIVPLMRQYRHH

`Cc1cc(Nc2nc(-c3ccccc3)nc3ccccc23)n[nH]1`: the residual activity in [1] came to 9%; in assay [2], 2%; in assay [3], 21%; in assay [4], 3%; in assay [5], 47%; in assay [6] it was 7%. Also, the residual activity in [7] came out at 121%; in assay [8], 13%; in assay [9], 0%; in assay [10], 70%; in assay [11], 15%; in assay [12], 96%. In addition, the residual activity in assay [13] amounted to 76%; in assay [14], 15%; in assay [15] it was 3%; in assay [16] it was 5%; in assay [17], 3%; in assay [18], 3%. Also, the residual activity in assay [19] is -1%; in assay [20] it was 94%.

As for `O=Nc1c(-c2c(O)[nH]c3ccccc23)[nH]c2ccccc12`, the residual activity in assay [1] was found to be 55%; in assay [2], 14%; in assay [3], 64%; in [4], 33%; in assay [5] it was 63%; in assay [6] it was 37%. Besides, the residual activity came out at 76% in assay [7]; 34% in assay [8]; 4% in [9]; 52% in assay [10]; 18% in assay [11]; 104% in assay [12]. Moreover, the residual activity was 72% in assay [13]; 2% in [14]; 0% in [15]; 1% in [16]; 3% in assay [17]; 4% in assay [18]. In addition, the residual activity in assay [19] was found to be 7%; in [20] it was 52%.

On to `O=C(O)c1ccc2c3c1cccc3c(=O)n1c3ccccc3nc21`, for which the residual activity in [1] was 100%; in assay [2], 98%; in assay [3] it was 100%; in assay [4], 96%; in assay [5], 91%; in assay [6], 85%. Further, the residual activity in assay [7] was 98%; in assay [8], 94%; in assay [9], 75%; in assay [10], 70%; in assay [11], 49%; in assay [12], 110%. Further, the residual activity was determined as 108% in [13]; 34% in [14]; 6% in [15]; 37% in [16]; 13% in [17]; 73% in [18]. Besides, the residual activity in assay [19] is 28%; in [20] it was 90%.

As for `Nc1cccc(-c2cc3c(Oc4cccc(O)c4)ncnc3[nH]2)c1`, the residual activity in assay [1] was 63%; in [2] it was 19%; in assay [3], 87%; in assay [4] it was 31%; in assay [5], 86%; in [6], 48%. In addition, the residual activity is 101% in assay [7]; 10% in assay [8]; -1% in assay [9]; 42% in assay [10]; 8% in assay [11]; 72% in assay [12]. Besides, the residual activity in assay [13] came to 36%; in assay [14], 53%; in assay [15], 13%; in [16], 54%; in [17], 15%; in [18] it was 31%. Also, the residual activity in assay [19] came to 7%; in [20], 96%.

For `COc1cccc(-c2cc(=O)c3ccccc3o2)c1N`, the residual activity in [1] is 105%; in assay [2], 96%; in assay [3], 122%; in assay [4] it was 99%; in assay [5], 96%; in assay [6], 89%. In addition, the residual activity in assay [7] came out at 101%; in assay [8], 83%; in [9], 70%; in assay [10], 95%; in assay [11] it was 83%; in [12], 111%. Further, the residual activity in assay [13] worked out at 108%; in [14], 101%; in assay [15], 96%; in assay [16], 98%; in assay [17], 94%; in assay [18], 109%. Further, the residual activity in assay [19] came to 93%; in assay [20], 119%.

`COc1cc2ncnc(Nc3ccc(O)c(Br)c3)c2cc1OC`: the residual activity in assay [1] stood at 89%; in [2], 77%; in assay [3], 98%; in assay [4], 98%; in assay [5], 123%; in [6], 104%. Further, the residual activity in assay [7] was found to be 8%; in assay [8], 14%; in assay [9], 1%; in [10], 19%; in assay [11], 3%; in [12], 111%. The residual activity came out at 85% in assay [13]; 82% in assay [14]; 37% in assay [15]; 93% in assay [16]; 52% in [17]; 78% in assay [18]. For the same compound, the residual activity turned out to be 36% in assay [19] and 77% in assay [20].
